# Measured values: PubChem BioAssay AID602325 (NMMLSC, 2012)
# The list shows a part of the results. Values without a mark were called inactive. Activity calls are given as the source filed them. No stated cut-off is given here; in the data, active means inhibition above about 24%; inactive means the rest.
# Test system: Botulinum neurotoxin type A light chain protease [Clostridium botulinum A str. ATCC 3502]
# Assay: inhibition of botulinum toxin A LC protease – biochemical, flow cytometry, cherry pick 2, confirmation (AID 602325)
# Conditions: multiplex microsphere protease cleavage assay, at 10 µM, hits give high values
row,SMILES,inhibition
1,CCOc1ncccc1C(=O)OCC(=O)c1c[nH]c2ccccc12,9.5%
2,Cc1ccc(CNC(=O)c2cccc3c2C(=O)c2ccc(N4CCC(C)CC4)cc2S3(=O)=O)cc1,8.9%
3,CC(=O)OCCN(CCCn1c(-c2ccncc2)nc2ccccc21)c1nc(-c2ccc(C)cc2)cs1,1.8%
4,Cc1cc2cc(CNC(=O)c3ccc(S(=O)(=O)N4CCOCC4)cc3)ccc2[nH]1,3.8%
5,O=C(CN1CCN(c2ccccc2O)CC1)NC(=O)NCc1ccccc1,1.6%
6,O=C(OCC(=O)c1c[nH]c2ccccc12)c1cccc(O)c1,1.5%
7,Cc1cc2ccccc2n1CCNC(=O)COc1ccc2ccccc2c1,5.2%
8,COc1ccc(-c2cc3c(c4c2ccn4C)C2CCC3C2)cn1 (stereo not drawn),25.2% (active)
